Results: PubChem BioAssay (NCI)
The panel holds about 83,000 compounds, 20% with a hit somewhere; the sample as a whole holds those more often.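 For each line, cells grew in 96-well plates with the test compound present at a single concentration for 48 hours.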 Active and inactive are the calls of the source. The calls were made as follows: active = growth percent below 10; inactive = the rest.

What was measured:
Experiment in all cases: NCI-60 one-dose screen, 48 h (100 = growth as untreated, 0 = no growth, -100 = all killed)
Settings in all cases: 10 µM unless noted
T-47D breast = system: T-47D breast
BT-549 breast = system: BT-549 breast
MDA-MB-435 melanoma = system: MDA-MB-435 melanoma
SW-620 colon = system: SW-620 colon
MCF7 breast = system: MCF7 breast
HCT-116 colon = system: HCT-116 colon
HCC-2998 colon = system: HCC-2998 colon
KM12 colon = system: KM12 colon

Measured: growth

Clc1ccc(N/N=c2/oc3ccccc3cc2-c2cc3ccccc3[nH]2)cc1
active: MDA-MB-435 melanoma -71.4%
inactive: T-47D breast 40.4% | BT-549 breast 80.3% | SW-620 colon 78.7% | MCF7 breast 53.3% | HCT-116 colon 66.9% | HCC-2998 colon 95.6% | KM12 colon 58.1%

CCCn1cnc2c(c1=N)C(c1ccc(OC)cc1)c1sc3c(C)cccc3c1O2 (stereo not drawn)
inactive: T-47D breast 40.6% | BT-549 breast 12.2% | SW-620 colon 25.7% | MCF7 breast 20.4% | HCC-2998 colon 15% | KM12 colon 11.7%
active: MDA-MB-435 melanoma -33.4% | HCT-116 colon 6.27%

COc1c(N2CC3CCCNC3C2)c(F)cc2c(=O)c(C(=O)N/N=C/c3ccc4c(c3)OCO4)cn(C3CC3)c12 (stereo not drawn)
inactive: T-47D breast 76.7% | BT-549 breast 94.9% | MDA-MB-435 melanoma 102% | SW-620 colon 47.1% | MCF7 breast 14.6% | HCT-116 colon 32.7% | HCC-2998 colon 54.8% | KM12 colon 88%

COc1c(N2CC3CCCNC3C2)c(F)cc2c(=O)c(C(=O)N/N=C/c3ccc(N(C)C)cc3)cn(C3CC3)c12 (stereo not drawn)
inactive: T-47D breast 95.5% | BT-549 breast 121% | MDA-MB-435 melanoma 94% | SW-620 colon 80.7% | MCF7 breast 44.1% | HCT-116 colon 31.3% | HCC-2998 colon 89.4% | KM12 colon 74.5%

O=S(=O)(Nc1cccc2ccccc12)c1ccc(-c2cnc(C3CC3)o2)cc1
active: MDA-MB-435 melanoma -39.9%
inactive: T-47D breast 62.4% | BT-549 breast 21.3% | SW-620 colon 24.6% | MCF7 breast 22% | HCT-116 colon 12.4% | HCC-2998 colon 21.3% | KM12 colon 10.7%

COc1ccc(CCOc2cc3c(cc2OC)CCN(C(=O)NCc2cocn2)C3c2ccc(C)cc2C)cc1 (stereo not drawn)
active: BT-549 breast -17% | MDA-MB-435 melanoma 8.73% | HCT-116 colon 6.95%
inactive: T-47D breast 49% | SW-620 colon 23% | MCF7 breast 13.5% | HCC-2998 colon 11.5% | KM12 colon 11.4%

O=C(/C=C/c1ccc(F)cc1)c1ccc(O)cc1
inactive: T-47D breast 93.9% | BT-549 breast 103% | MDA-MB-435 melanoma 67% | SW-620 colon 81.4% | MCF7 breast 30.3% | HCC-2998 colon 112% | KM12 colon 59.3%
active: HCT-116 colon -44.1%

COc1cc(/C=N/NC(=O)c2cn(C3CC3)c3c(OC)c(N4CC5CCCNC5C4)c(F)cc3c2=O)ccc1O (stereo not drawn)
active: T-47D breast -30.4% | SW-620 colon 0.437% | MCF7 breast -27.7% | HCT-116 colon -59.1%
inactive: BT-549 breast 107% | MDA-MB-435 melanoma 95.3% | HCC-2998 colon 14.8% | KM12 colon 69.2%

O=C(O)c1ccc(-n2cc(CNc3cc(F)c(F)c(F)c3)c(-c3cccc(F)c3)n2)cc1
inactive: T-47D breast 81.6% | BT-549 breast 107% | MDA-MB-435 melanoma 99.8% | SW-620 colon 105% | MCF7 breast 41% | HCT-116 colon 86.2% | HCC-2998 colon 87.5% | KM12 colon 96.8%

O=C(NNc1nc2cc(F)ccc2n2c(CN3CCCC3)ccc12)c1cnccn1
inactive: T-47D breast 15.4% | BT-549 breast 24.1% | MDA-MB-435 melanoma 34.4% | SW-620 colon 22.3% | HCT-116 colon 11.1% | HCC-2998 colon 35.7% | KM12 colon 20.3%
active: MCF7 breast 4.57%

CCN(CC)CCn1c2ccc(O)cc2c2sc3cc(OC)ccc3c(=O)c21
inactive: T-47D breast 59.3% | BT-549 breast 68.1% | MDA-MB-435 melanoma 19.4% | HCC-2998 colon 36.6% | KM12 colon 25%
active: SW-620 colon -50.8% | MCF7 breast -55.2% | HCT-116 colon -46%

COc1cccc(N2CCN(c3ncnc4c3[nH]c3ccc(F)cc34)C[C@H]2C)c1
inactive: T-47D breast 14.6% | MDA-MB-435 melanoma 19.4% | SW-620 colon 95.9% | MCF7 breast 37.2% | HCT-116 colon 41.9% | HCC-2998 colon 96.8% | KM12 colon 54.5%
active: BT-549 breast -3.9%

COc1ccc(C2CC(c3ccc(Nc4nc(NCCO)nc(N5CCOCC5)n4)cc3)=Nc3c(N)nc(N)nc3N2)cc1 (stereo not drawn)
inactive: T-47D breast 90.5% | BT-549 breast 99.2% | MDA-MB-435 melanoma 108% | SW-620 colon 101% | MCF7 breast 86.2% | HCT-116 colon 100% | HCC-2998 colon 105% | KM12 colon 89%

CCOC(=O)C(=O)/C(=C\c1ccc(Cl)cc1)C(=O)N1C(=S)NC(=O)C1CC(C)C (stereo not drawn)
inactive: T-47D breast 98.2% | BT-549 breast 108% | MDA-MB-435 melanoma 98.6% | SW-620 colon 104% | MCF7 breast 92% | HCT-116 colon 99.3% | HCC-2998 colon 101% | KM12 colon 98.8%

Cc1ccc(-c2cc3nc(C(Cl)Cl)nc(-c4cccs4)n3n2)cc1
inactive: T-47D breast 87.8% | BT-549 breast 97.8% | MDA-MB-435 melanoma 77.6% | SW-620 colon 52.5% | MCF7 breast 59.8% | HCT-116 colon 63.5% | HCC-2998 colon 54.1% | KM12 colon 27.1%

Cn1cc(-c2nnc(N)nc2-c2c[nH]c3ccc(F)cc23)c2cc(F)ccc21
inactive: T-47D breast 26.1% | BT-549 breast 71.2% | MDA-MB-435 melanoma 94.8% | SW-620 colon 59.8% | MCF7 breast 30.4% | HCT-116 colon 62.1% | HCC-2998 colon 93.1% | KM12 colon 74.5%

O=C(NNc1nc2cc(F)ccc2n2c(CN3CCC(O)C3)ccc12)c1cnccn1 (stereo not drawn)
active: MCF7 breast 8.92%
inactive: T-47D breast 13% | BT-549 breast 29.5% | MDA-MB-435 melanoma 27.8% | SW-620 colon 24.6% | HCT-116 colon 17.9% | HCC-2998 colon 38.5% | KM12 colon 24.9%

N#Cc1cccc(CN2CCC3=C(C2)C(=O)N(Cc2ccc(Cl)cc2)C2=NCCN23)c1
inactive: T-47D breast 23.7% | BT-549 breast 45.4% | MDA-MB-435 melanoma 19.9% | SW-620 colon 33% | MCF7 breast 14.1% | HCT-116 colon 19.6% | HCC-2998 colon 17.6% | KM12 colon 40.9%

CNC(=O)c1cc(Oc2ccc3nc(NC(=O)c4cccc(OC(F)(F)F)c4)sc3c2)ccn1
inactive: T-47D breast 63.1% | BT-549 breast 137% | MDA-MB-435 melanoma 79% | SW-620 colon 103% | MCF7 breast 77.6% | HCT-116 colon 75.5% | HCC-2998 colon 108% | KM12 colon 85.6%

COc1ccc(N2C(=O)c3cc(Cl)ccc3NC2SCc2ccccc2)cc1 (stereo not drawn)
inactive: T-47D breast 88.1% | BT-549 breast 97.5% | MDA-MB-435 melanoma 94.5% | SW-620 colon 103% | MCF7 breast 85.4% | HCT-116 colon 73.8% | HCC-2998 colon 106% | KM12 colon 96.9%

Cn1cc(-c2nc(N)nnc2-c2c[nH]c3ccccc23)c2cc(Br)ccc21
inactive: T-47D breast 31.2% | BT-549 breast 32.9% | SW-620 colon 18.2% | MCF7 breast 18.1% | HCT-116 colon 20.3% | HCC-2998 colon 57.6% | KM12 colon 18.1%
active: MDA-MB-435 melanoma -37.6%

C=CCn1c(SCC(=O)Nc2ccc(C(=O)/C=C/c3ccc(Br)cc3)cc2)nnc1-c1c[nH]c2ccccc12
inactive: T-47D breast 60.7% | BT-549 breast 119% | MDA-MB-435 melanoma 94.7% | SW-620 colon 92.3% | MCF7 breast 22.8% | HCC-2998 colon 109% | KM12 colon 89.3%
active: HCT-116 colon -60.7%

O=C1/C(=C/C=C/c2ccco2)SC(=S)N1c1ccccc1
inactive: T-47D breast 76.8% | BT-549 breast 65.2% | MDA-MB-435 melanoma 89.1% | SW-620 colon 98.9% | MCF7 breast 57.4% | HCT-116 colon 35.3% | HCC-2998 colon 87.3% | KM12 colon 94.4%

CCO/C=N/C1=C(C#N)C(c2ccc(F)cc2)c2sc3c(C)cccc3c2O1 (stereo not drawn)
active: MDA-MB-435 melanoma -31.2% | HCT-116 colon 6.05% | KM12 colon 8.6%
inactive: T-47D breast 62.1% | BT-549 breast 20% | SW-620 colon 19.6% | MCF7 breast 14.6% | HCC-2998 colon 18.7%

Cc1ccc(-c2nnc(SCc3ccc(O)c4ncccc34)n2-c2ccccc2)cc1
inactive: BT-549 breast 18.4% | SW-620 colon 12.9% | HCC-2998 colon 22.3%
active: T-47D breast 5.79% | MDA-MB-435 melanoma 9.9% | MCF7 breast 4.47% | HCT-116 colon 6.12% | KM12 colon 2.4%

Cc1noc(C)c1CSc1nc2ccccc2n1-c1ccccc1
inactive: T-47D breast 93.8% | BT-549 breast 87.5% | MDA-MB-435 melanoma 100% | SW-620 colon 94.5% | MCF7 breast 94.9% | HCT-116 colon 92.9% | HCC-2998 colon 112% | KM12 colon 101%

Nc1nc(-c2cccc([N+](=O)[O-])c2)c(N=Nc2ccccc2)s1
inactive: T-47D breast 40.5% | BT-549 breast 73.2% | MDA-MB-435 melanoma 64.9% | SW-620 colon 64.9% | MCF7 breast 51.9% | HCT-116 colon 54.8% | HCC-2998 colon 71.6% | KM12 colon 44%

COc1ccccc1NCc1cccn1Cc1ccc(F)cc1
inactive: T-47D breast 97% | BT-549 breast 93.3% | MDA-MB-435 melanoma 99.6% | SW-620 colon 98.2% | MCF7 breast 93.1% | HCT-116 colon 93.8% | HCC-2998 colon 105% | KM12 colon 95.9%

CC/C(=C/c1c(O)cccc1OC)c1ccc2c(OC)cccc2[o+]1
inactive: T-47D breast 106% | BT-549 breast 98.5% | MDA-MB-435 melanoma 97.7% | SW-620 colon 101% | MCF7 breast 86.4% | HCT-116 colon 104% | HCC-2998 colon 106% | KM12 colon 98.9%

CN(C)CCN(C)c1ccc2ncc(C#Cc3cncc(C(=O)Nc4ccc(CN5CCN(C)CC5)c(C(F)(F)F)c4)c3)n2n1
active: SW-620 colon -44.9% | MCF7 breast -63.7% | HCT-116 colon -85.9% | KM12 colon -39.8%
inactive: T-47D breast 101% | BT-549 breast 111% | MDA-MB-435 melanoma 48.4% | HCC-2998 colon 33.9%

CN1CCN(Cc2ccc(NC(=O)c3cncc(C#Cc4cnc5ccc(N6CCN(C)CC6)nn45)c3)cc2C(F)(F)F)CC1
inactive: T-47D breast 110% | BT-549 breast 73% | HCC-2998 colon 54.8%
active: MDA-MB-435 melanoma -87.5% | SW-620 colon -74.9% | MCF7 breast -76.2% | HCT-116 colon -20.1% | KM12 colon -78.8%
